Molecules are shown by their SMILES. Read-outs that look alike come from different tables or passages of the source.

Holding throughout (set-up): species or system human, MV4-11 + K-562 + COLO205 + SK-N-BE2 + OVCAR-8
For assay [1], the system named is EPHA1. The settings on record: read-out: apparent Kd, compound concentrations: 100 nM and 1000 nM (sheet 'Samples'), n = 1.
Assay [2] has as its system EPHA2. Conditions: read-out: apparent Kd; compound concentrations: 100 nM and 1000 nM (sheet 'Samples'), CATDS: 7.9638266315165504E-2; n = 1.
For assay [3], the system named is EPHA4. Conditions: read-out: apparent Kd; compound concentrations: 100 nM and 1000 nM (sheet 'Samples'), CATDS: 5.73813509995778E-2; n = 1.
Assay [4] deals with EPHA5. The settings on record: read-out: apparent Kd, compound concentrations: 100 nM and 1000 nM (sheet 'Samples'), n = 1.
Assay [5] concerns EPHB2. Conditions: read-out: apparent Kd; compound concentrations: 100 nM and 1000 nM (sheet 'Samples'), CATDS: 6.01599429552135E-2; n = 1.
Assay [6] concerns EPHB4. The settings on record: read-out: apparent Kd; compound concentrations: 100 nM and 1000 nM (sheet 'Samples'), CATDS: 8.2169743824678607E-2; n = 1.
The subject of assay [7] is GAK. Conditions: read-out: apparent Kd, compound concentrations: 100 nM and 1000 nM (sheet 'Samples'), n = 1.
Assay [8] relates to HSP90B1. Conditions: read-out: apparent Kd; compound concentrations: 100 nM and 1000 nM (sheet 'Samples'), CATDS: 5.9403199864953501E-2; n = 1.
Assay [9] concerns MAP4K4. Conditions: read-out: apparent Kd; compound concentrations: 100 nM and 1000 nM (sheet 'Samples'), CATDS: 6.0397447549850998E-2; n = 1.
Assay [10] concerns RIPK2. Conditions: read-out: apparent Kd, compound concentrations: 100 nM and 1000 nM (sheet 'Samples'), n = 1.
For assay [11], the system named is RIPK3. Conditions: read-out: apparent Kd, compound concentrations: 100 nM and 1000 nM (sheet 'Samples'), n = 1.
Assay [12] concerns TGFBR2. Conditions: read-out: apparent Kd, compound concentrations: 100 nM and 1000 nM (sheet 'Samples'), n = 1.
Assay [13] concerns TNIK. Conditions: read-out: apparent Kd; compound concentrations: 100 nM and 1000 nM (sheet 'Samples'), CATDS: 7.16657274929937E-2; n = 1.
Assay [14] concerns EPHB3. The settings on record: read-out: apparent Kd; compound concentrations: 100 nM and 1000 nM (sheet 'Samples'), CATDS: 9.8269686784854801E-2; n = 1.
Assay [15] deals with FYN. Conditions: read-out: apparent Kd, compound concentrations: 100 nM and 1000 nM (sheet 'Samples'), n = 1.
The subject of assay [16] is RET. The settings on record: read-out: apparent Kd; compound concentrations: 100 nM and 1000 nM (sheet 'Samples'), CATDS: 0.126385665807943; n = 1.
The subject of assay [17] is PIK3CD. The settings on record: read-out: apparent Kd; compound concentrations: 100 nM and 1000 nM (sheet 'Samples'), CATDS: 0.85995893919281496; n = 1.
For assay [18], the system named is EPHA7. The settings on record: read-out: apparent Kd; compound concentrations: 100 nM and 1000 nM (sheet 'Samples'), CATDS: 1; n = 1.
The test system of assay [19] is EPHB6. The settings on record: read-out: apparent Kd, n = 1.
Assay [20] relates to FLT4. The settings on record: read-out: apparent Kd; compound concentrations: 100 nM and 1000 nM (sheet 'Samples'), CATDS: 0.213105830255753; n = 1.
For assay [21], the system named is MAP2K5. Conditions: read-out: apparent Kd, compound concentrations: 100 nM and 1000 nM (sheet 'Samples'), n = 1.
Assay [22] has as its system PDGFRB. Conditions: read-out: apparent Kd; compound concentrations: 100 nM and 1000 nM (sheet 'Samples'), CATDS: 0.165477129932846; n = 1.
Assay [23] deals with ERBB3. The settings on record: read-out: apparent Kd, n = 1.
The subject of assay [24] is MAP4K5. Conditions: read-out: apparent Kd; compound concentrations: 100 nM and 1000 nM (sheet 'Samples'), CATDS: 0.26674698552626502; n = 1.
Assay [25] has as its system NLK. Conditions: read-out: apparent Kd; compound concentrations: 100 nM and 1000 nM (sheet 'Samples'), CATDS: 0.30347996318959403; n = 1.
Assay [26] relates to NQO2. Conditions: read-out: apparent Kd; compound concentrations:100 nM and 1000 nM (sheet 'Samples'); n = 1.
The subject of assay [27] is HCK. The settings on record: read-out: apparent Kd; compound concentrations: 100 nM and 1000 nM (sheet 'Samples'), CATDS: 0.242489240886436; n = 1.
The test system of assay [28] is LCK. The settings on record: read-out: apparent Kd; compound concentrations: 100 nM and 1000 nM (sheet 'Samples'), CATDS: 0.10096254508192699; n = 1.
Assay [29] relates to LYN. Conditions: read-out: apparent Kd; compound concentrations: 100 nM and 1000 nM (sheet 'Samples'), CATDS: 8.32238060167768E-2; n = 1.
In assay [30] the test system is SRC. The settings on record: read-out: apparent Kd; compound concentrations: 100 nM and 1000 nM (sheet 'Samples'), CATDS: 0.138583252116979; n = 1.
In assay [31] the test system is YES1. The settings on record: read-out: apparent Kd; compound concentrations: 100 nM and 1000 nM (sheet 'Samples'), CATDS: 0.11029012837176901; n = 1.
The test system of assay [32] is T1, T10.
T1 construct: gene NAT10
Conditions: read-out: apparent Kd; compound concentrations:100 nM and 1000 nM (sheet 'Samples'); n = 1.

Setting [33] is: compound concentrations:100 nM and 1000 nM (sheet 'Samples').

With `Nc1ncc(-c2cccc(S(N)(=O)=O)c2)c2scc(-c3ccc(F)c(Cl)c3)c12` [GW856804X], the potency estimated from few doses in assay [1] (CATDS: 0.132169396234084) is 306 nM; in assay [2] it was 758 nM; in [3], 1770 nM; in assay [4] (CATDS: 6.5260226509332095E-2), 1210 nM; in assay [5], 1530 nM; in assay [6], 710 nM. Besides, the potency estimated from few doses in assay [7] (CATDS: 7.0423696237644606E-2) was 1000 nM; in assay [8] it was 1590 nM; in assay [9], 1510 nM; in assay [10] (CATDS: 0.101348300005731), 475 nM; in [11] (CATDS: 0.17935532425018) it was 196 nM; in assay [12] (CATDS: 9.6643303505933295E-2), 518 nM. For the same molecule, in [13], the potency estimated from few doses is 961 nM.

For `CC(C)(C)c1ccc2nccc(Nc3cccc(O)c3)c2c1` [GW856795X], the potency estimated from few doses is 443 nM in [1] (CATDS: 0.14534883893422801); 1450 nM in assay [14]; 960 nM in [15] (CATDS: 0.110039828887459); 634 nM in [16]; 52 nM in [10] (CATDS: 0.476664898558677); 192 nM in assay [11] (CATDS: 0.215705247056383). For the same molecule, the potency estimated from few doses in [12] (CATDS: 0.121800483782391) was 703 nM.

Turning to `Cn1cc(C2=C(c3c[nH]c4ccccc34)C(=O)NC2=O)c2ccccc21` [RO0317884-000], the potency estimated from few doses was 1650 nM in [4] (CATDS: 0.352465913660859) and 146 nM in assay [17].

Turning to `COc1cccc(NC(=O)NCCNc2ccnc(Nc3ccc(F)cc3)n2)c1` [GSK1379879A], the potency estimated from few doses in assay [18] is 2400 nM.

Regarding `COc1ccc(N2Cc3cnc(Nc4ccccc4)nc3N([C@@H]3CC[C@@H](O)C3)C2=O)cc1` [RO4383596-000], the potency estimated from few doses in [19] (compound concentrations: 100 nM and 1000 nM (sheet 'Samples'), CATDS: 0.20218817743622799) was 1300 nM; in assay [20] it was 1170 nM; in [7] (CATDS: 0.27304535513380701) it was 756 nM; in [21] (CATDS: 0.176800836122779) it was 1750 nM; in [22], 2060 nM.

Take `Nc1ncc(-c2ccncc2)c2scc(-c3ccc4c(c3)CCN4C(=O)Cc3ccccc3)c12` [GSK2592465A]: the potency estimated from few doses in assay [19] (compound concentrations: 100 nM and 1000 nM (sheet 'Samples'), CATDS: 0.25930053020636601) is 885 nM; in [23] (compound concentrations: 100 nM and 1000 nM (sheet 'Samples'), CATDS: 0.19609805104920999), 1700 nM; in [24], 837 nM; in assay [25], 660 nM.

Turning to `Cc1cc(-c2ccco2)cc(C)c1/C=C/c1cncc(-c2nn[nH]n2)c1.Cl` [GW458344A], the potency estimated from few doses in assay [19] (setting [33]) is 401 nM.

Regarding `Cc1cc(-c2ccccn2)cc(C)c1/C=C/c1cncc(-c2nn[nH]n2)c1.Cl` [GW459057A], the potency estimated from few doses in [19] (setting [33]) was 162 nM; in [26], 1420 nM.

Consider `Cl.Nc1c(C(=O)c2ccc(CCCN3CCOCC3)cc2)cnn1-c1ccc(F)cc1` [RO1153427-001], for which, in assay [23] (compound concentrations: 100 nM and 1000 nM (sheet 'Samples'), CATDS: 1), the potency estimated from few doses was 1820 nM.

Turning to `O=C(NCCCN1CCOCC1)c1cccc(Nc2nccc(Nc3ccc(Oc4ccccc4)cc3)n2)c1` [GW663929X], the potency estimated from few doses in [23] (compound concentrations: 100 nM and 1000 nM (sheet 'Samples'), CATDS: 6.7979180467830594E-2) was 1550 nM; in assay [15] (CATDS: 0.114580255038188), 343 nM; in assay [27], 96.7 nM; in assay [28], 455 nM; in assay [29] it was 756 nM; in assay [21] (CATDS: 7.7428617985082396E-2) it was 947 nM. Also, the potency estimated from few doses in [10] (CATDS: 0.16454989385531299) is 175 nM; in assay [11] (CATDS: 6.5605703607897303E-2), 1820 nM; in [30] it was 236 nM; in assay [31], 373 nM.

Turning to `C[C@@H]1CC[C@@H](C(=O)Nc2ccccc2)CN1c1cc(-c2ccc3c(N)n[nH]c3c2)nc(N)n1` [GSK2286062A], the potency estimated from few doses was 1760 nM in assay [23] (setting [33]) and 1120 nM in assay [32].

(Values after article PMC11062922 (Nature Chemical Biology, 2023).)
